An excerpt weighted towards active compounds, which were near 2.4% of everything screened.
Cruzain Triton: qHTS Assay for Promiscuous and Specific Inhibitors of Cruzain (with detergent); Cruzipain (Trypanosoma cruzi), P25779; purified cruzain, Z-FR-AMC fluorescence, 0.01% Triton; Potency, µM, actives largely listed as inhibitors; hit rate 0.43% among 200,000; further: nearly all actives have a fitted effect of over 40% in size
Target sequence (P25779 123-467 limits assumed): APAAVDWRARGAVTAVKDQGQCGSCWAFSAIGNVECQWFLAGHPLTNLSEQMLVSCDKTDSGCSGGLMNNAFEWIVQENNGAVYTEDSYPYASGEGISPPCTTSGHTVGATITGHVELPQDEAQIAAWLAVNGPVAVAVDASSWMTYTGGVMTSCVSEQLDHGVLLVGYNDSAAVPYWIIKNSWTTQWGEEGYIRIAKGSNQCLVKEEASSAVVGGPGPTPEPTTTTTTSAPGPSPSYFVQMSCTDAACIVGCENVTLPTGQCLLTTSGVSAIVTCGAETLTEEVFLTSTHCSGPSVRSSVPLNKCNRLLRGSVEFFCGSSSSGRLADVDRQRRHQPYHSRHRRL
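In this qHTS format, compounds are incubated with 1.5 nM cruzain for 15 min at room temperature before 2 uM Z-FR-AMC is added. Release of AMC is followed at 360/450 nm, and progress is taken as the 60 s fluorescence difference.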
Cruzain inh noDet: qHTS Assay for Promiscuous and Specific Inhibitors of Cruzain (without detergent); AID 1476, 2009; hit rate 2.3% among 200,000; Cruzipain (Trypanosoma cruzi), P25779; purified cruzain, Z-FR-AMC fluorescence, no detergent; Potency, µM, actives largely listed as inhibitors; further: nearly all actives have a fitted effect of over 40% in size
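Detergent-free condition (0.00005% Triton X-100) in acetate buffer pH 5.5 with DTT. 1.5 nM enzyme and compound were pre-mixed 15 min, then 2 uM Z-FR-AMC substrate added; reaction progress from fluorescence change between first and third reads (60 s).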
A number is an active result; i = inactive; ? = inconclusive. The call rests on the fitted dose curve; in most records, active means well fitted curve in the direction sought with a large enough effect; inconclusive means small, poorly fitted or top-dose-only effect, or another doubt; inactive means no such curve, though single readings can be large; an effect the other way counts as inactive or inconclusive.

SMILES	Cruzain Triton	Cruzain inh noDet
CCC(=O)Nc1cc(-c2cn3cccnc3n2)ccc1OC	i	i
O=C(/C=C/c1cccs1)Nc1ccc(N2CCOCC2)c(S(=O)(=O)Nc2ccccc2Cl)c1	i	25µM
Cc1ccc(C2=CC(c3cccs3)n3nnnc3N2)cc1 (stereo not given)	i	16µM
Cc1ccccc1CN1C(=O)c2ccccc2Sc2ccc(C(=O)NCc3cccs3)cc21	i	?
Cc1nc(NC(=O)c2ccc([N+](=O)[O-])cc2Cl)sc1C(=O)N(C)C	16µM	i
c1ccc(Nc2ncncc2-c2ccoc2)cc1	i	i
Cc1ccc(-n2c(=O)c3c(C)c(C)sc3n(CC(=O)NCc3ccccc3)c2=O)cc1C	i	i
Cc1cc(Cl)ccc1OC(C)C(=O)Nc1ccc(S(=O)(=O)Nc2cnc3ccccc3n2)cc1 (stereo not given)	25µM	?
O=C(Cn1cnc2nc3c(cc2c1=O)CCCC3)N1CCN(c2cccc(C(F)(F)F)c2)CC1	i	i
Cc1cc(N2C(=O)CC(N3CCC(n4c(=O)[nH]c5ccccc54)CC3)C2=O)no1 (stereo not given)	i	i
O=C(Nc1ccccc1N1CCN(c2ccc(F)cc2)CC1)C12CC3CC(CC(C3)C1)C2	i	25µM
C=CCC(Nc1ccc(OC)cc1)C(=O)OCC (stereo not given)	i	i
COc1ccccc1N1CCN(S(=O)(=O)c2ccccc2F)CC1	i	i
Cc1cc(C)c(C)c(S(=O)(=O)ON2C(=O)c3ccccc3C2=O)c1C	20µM	25µM
COC(=O)c1c(NC(=O)Cc2cccs2)sc2c1CCC(C)C2 (stereo not given)	i	i
NC(=S)N/N=C/c1ccc(-c2cccc([N+](=O)[O-])c2)o1	2.8µM	3.2µM
COc1ccc(OC)c(-c2csc(NC(=O)CSc3ccccc3)n2)c1	i	i
CCc1ccc2[nH]c3nc(SCc4nnc(-c5ccc(C)cc5)o4)nnc3c2c1	i	12.6µM
COc1ccc(-c2cc3ccccc3oc2=O)cc1NC(=O)c1ccc(Br)o1	i	25.1µM
Nc1ccc(N2CCN(c3cccc(Cl)c3)CC2)cc1	i	16µM
CC1=Nc2cc(C(=O)NCc3ccccc3Cl)ccc2Sc2c(C)ccc(C)c21	i	32µM
CC(C)(C)C(=O)NC(=S)Nc1ccccc1C(N)=O	i	i
O=C(CN1C(=O)/C(=C\c2ccc(F)cc2)Oc2ccccc21)NCc1ccco1	25µM	25µM
Cc1cccc(-c2nc3c(cnn3-c3ccccc3)c(=O)n2-c2ccc(Cl)cc2)c1	i	?
CCc1ccc(NC(=O)CCc2nnc3n(C)c(=O)c4sccc4n23)cc1	i	i
SMILES	Cruzain Triton	Cruzain inh noDet
O=C(O)c1ccccc1C(=O)N1CCN(c2cccc(Cl)c2)CC1	i	i
COc1ccc(CCNC(=O)Cc2c(C)c3c(cc(C)c4c(C)c(C)oc43)oc2=O)cc1OC	i	i
Cc1c(Cl)cccc1-c1ccc(CNCCSc2nnnn2-c2ccccc2)o1	12.6µM	7.94µM
CC(=Nc1ccccc1)Nc1ccccc1	i	i
Nc1c(C(=O)c2ccccc2)sc(Nc2ccccc2)c1S(=O)(=O)c1ccccc1	i	7.9µM
COC(=O)c1ccc(COn2c(=O)c(C)[n+]([O-])c3ccccc32)cc1	?	i
COc1ccc(C(=O)Nc2ccc(S(=O)(=O)N(Cc3ccccc3)c3ccccc3)cc2)cc1	i	?
O=C(Nc1nc(-c2ccccc2)cs1)C1c2ccccc2Oc2ccccc21	i	20µM
CC(=O)Oc1ccc(C(=O)[C@H]2[C@H]3C(=O)N(c4ccc5ccccc5c4)C(=O)[C@H]3[C@@H]3C=CC=NN32)cc1	i	?
O=C(Nc1ccccc1-c1ccccc1)NC1CCN(C(=O)N2CCOCC2)CC1	i	i
Cc1ccc(C(=O)NNC(=O)CSc2nnc3c(n2)[nH]c2ccc(C)cc23)cc1	i	?
Cc1n[nH]c(=S)n1/N=C/c1ccc(-c2ccccc2[N+](=O)[O-])o1	i	i
CCCN1CCN(c2ncnc3sc(C(=O)Nc4cccc(Cl)c4C)c(C)c23)CC1	2.2µM	16µM
O=C(Cc1cccs1)N/N=C/C(Br)=C/c1ccccc1	i	16µM
CN(C)c1ccc(CNc2ncc(Br)cc2Br)cc1	i	i
CC(NC(=O)C(C)N1C(=O)C2C3CC(C(Br)C3Br)C2C1=O)c1ccccc1 (stereo not given)	i	i
CC(=O)Nc1ccccc1C(=O)C(=O)Nc1ccccc1	i	i
O=C(Cn1nnc2ccccc2c1=O)N1CCCc2ccccc21	i	i
O=C(CSc1nc2ccc(Cl)cc2[nH]1)NC1CCCc2ccccc21 (stereo not given)	i	i
O=C(C/C=N/OCc1ccc(Cl)cc1Cl)c1ccccc1	i	i
CCN1CCN(C(=O)c2ccc3c(c2)N(Cc2cccc(Cl)c2)C(=O)c2ccccc2S3(=O)=O)CC1	i	i
Cc1ccc(-c2csc(NC(=O)c3cccc(S(=O)(=O)N4CCN(C)CC4)c3)n2)cc1	i	i
CCCCn1c(SCC(=O)NCc2ccco2)nc2c(sc3ccccc32)c1=O	i	10µM
CCc1cc2c(=O)nc3n(c2s1)Cc1ccccc1/C3=C(/O)c1ccc(F)cc1	i	?
Cc1ccc(NC(=O)CSC2=Nc3ccccc3C3=NC(Cc4ccccc4)C(=O)N23)cc1C (stereo not given)	i	i
SMILES	Cruzain Triton	Cruzain inh noDet
O=[N+]([O-])c1ccc(N2CCCC2)cc1N/N=C1\CN2CCC1CC2	?	25µM
N=C1S/C(=C\c2ccccc2F)C(=O)N1c1ccc(F)cc1	i	?
O=C1CC(C(=O)O)S/C(=N\NC(=O)c2ccc(F)cc2)N1 (stereo not given)	i	i
O=C(NC1CCCC1)c1ccc2c(c1)N(Cc1ccccc1)C(=O)c1ccccc1S2	i	?
O=C(COC(=O)c1ccc(Cl)c(S(=O)(=O)N2CCN(c3ccc(F)cc3)CC2)c1)Nc1cccc(Cl)c1	i	12.6µM
O=C(CSc1nnc(C2CC2)n1Cc1ccccc1)NCc1ccccc1	i	i
O=C(c1ccccc1)c1nn(-c2ccccc2)c(=O)cc1C(F)(F)F	i	i
CC1=C(C)CS(=O)N(S(=O)(=O)c2ccccc2)C1 (stereo not given)	i	i
CCOc1ccc(C2SCC(=O)N2c2c(C)n(C)n(-c3ccccc3)c2=O)cc1 (stereo not given)	i	i
CCOc1ccc2nc(N/C(N)=N/C(=S)Nc3cccc(C)c3)nc(C)c2c1	i	32µM
C=CCOc1c(Br)cc(C2C3=C(CCCC3=O)N(C)C3=C2C(=O)CCC3)cc1OCC	i	?
Cc1noc(C(=O)Nc2ccc3c(c2)OCO3)c1Cl	i	i
O=c1c(CCc2ccccc2)nc2cnc(N3CCNCC3)nc2n1C1CC1	i	i
O=C(N/N=C/c1ccc(OCCCF)cc1)c1cc(OCC(F)(F)F)ccc1OCC(F)(F)F	i	25µM
Cc1cccc(NC(=O)c2ccc([N+](=O)[O-])o2)n1	i	i
C=CCn1c(O)c(C2=c3ccccc3=NC2=O)s/c1=N/c1nccs1	i	i
CCc1cc(C(=O)NCCN(C)C)cs1	i	i
CC(C)c1ccc(Nc2sc(C(=O)c3ccccc3)c(N)c2S(=O)(=O)c2ccccc2)cc1	i	4µM
COc1cc(OC)c2cc(-c3ccncc3)cnc2c1	i	i
Oc1c(C(c2ccccc2)N2CCN(Cc3ccccc3)CC2)sc2nc(-c3ccco3)nn12 (stereo not given)	i	i
COc1ccc(-c2cc(=O)oc3cc(OCC(=O)c4cccc([N+](=O)[O-])c4)ccc23)cc1	i	25µM
O=C(N/N=C/c1ccc2ccccc2c1)c1ccc(COc2ccc3c(c2)CCC3)o1	i	20µM

High-throughput results from PubChem.
